Compounds without any hit were thinned out: in the full panel of roughly 83,000, 20% have a hit.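 Activity criterion: percent growth below 10, measured after cells in 96-well plates were exposed to a single compound concentration for 48 hours.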 Unmarked numbers belong to inactive results. Active and inactive are the calls of the source.
What follows are compounds tested on OVCAR-4 ovarian (assay: NCI-60 one-dose screen, 48 h (100 = growth as untreated, 0 = no growth, -100 = all killed)). Conditions: 10 µM unless noted.
Method: Growth inhibition of the OVCAR-4 human tumor cell line is measured as a screen for anti-cancer activity. Cells are grown in 96 well plates and exposed to the test compound for 48 hours. Compounds are tested at a single concentration, which is 10^-5 M for most compounds. The reported endpoint is percent growth (GI% or GIPRCNT), where numbers from 0 - 100% represent growth inhibition, and numbers from -100% - 0 represent cell death. For example, a value of 40 represents 60% growth inhibition. A value of 0 means no net growth occurred over the course of the experiment. A value of -40 indicates 40% of cells at the beginning of the experiment died by the end of the experiment. A value of -100 means all cells are dead at the end of the experiment.
NCI-60 Human Tumor Cell Lines Screen was performed using the standard one-dose NCI protocol, which is described in more detail at https://dtp.cancer.gov/discovery_development/nci-60/default.htm.
Compounds with GIPRCNT values below 10 were considered active. Activity score was based on GIPRCNT using the following formula: […]
Score is 0 for GIPRCNT values of 100 or above, 50 for GIPRCNT values of 0, and 100 for GIPRCNT values of -100.
Compound `COc1cccc(/C=C/C(=O)c2cc3c(N)c(C(=O)Nc4ccccc4)sc3nc2C)c1` has a growth of 61.5%.
With `O=Nc1c(-c2c(O)[nH]c3ncccc23)[nH]c2ccccc12` the growth was 66.7%.
`CCN(CC)c1nc(SCc2ccccc2Cl)ncc1C` showed a growth of 101%.
Compound `COc1ccc2[nH]cc(-c3nc(-c4cn(C)c5c(Cl)nccc45)cs3)c2c1` has a growth of 68.8%.
`O=C1Nc2ccc(I)cc2C1=O` was tested, and the growth was 101%.
Work on `CN(C)CC(=O)Nc1ccc2ncnc(Nc3ccc(Oc4cccc(C(F)(F)F)c4)c(Cl)c3)c2c1` yielded a growth of 51.5%.
`CCCCCCNC(=O)Oc1ccc(/C(=C(/C)Cc2ccc(OC)cc2)c2ccc(OCCCN(C)C)cc2)cc1` showed a growth of 60.7%.
With `CS(=O)(=O)Nc1cc(-c2ccc3ncnc(Nc4c(Cl)ccc5c4OCO5)c3c2)cnc1Cl` the growth was 8.29% (active).
For `CCn1c(=S)sc2c(Nc3ccc(F)cc3)nc(-c3cccnc3)nc21`, the growth was -12% (active).
`CN(C)c1ccc(/C=C/C(=O)c2ccc(-n3cc(CN4CCN(c5cc6c(cc5F)c(=O)c(C(=O)O)cn6C5CC5)CC4)nn3)cc2)cc1` gave a growth of 93.1%.
For `COc1ccc(C(=S)N2CCN(c3ccccc3Cl)CC2)cc1OC`, the growth was 99.9%.
`S=C(Nc1ccc(-c2nc(N3CCOCC3)c3cccn3n2)cc1)Nc1cccnc1` was tested, and the growth was 43.2%.
For `O=[N+]([O-])c1ccc(S(=O)(=O)N2CCN(C3=NS(=O)(=O)c4ccccc4N3c3ccccc3)CC2)cc1`, the growth was 99.8%.
For `CCOC(=O)c1cnc2ccccc2c1Cl`, the growth was 84.7%.
In the case of `CC(C)OC(=O)c1ccc2[nH]c(O)c(C(=Nc3ccc(N(C)C(=O)CN4CCN(C)CC4)cc3)c3ccccc3)c2c1`, the growth is reported as -72.3% (active).
`Cc1ccc(-n2c(=S)[nH]c3sc4c(c3c2=O)CCC(=O)C4)cc1` gave a growth of 69.3%.
For `O=C(N/N=C/c1ccc(F)cc1)c1ccc(C(F)(F)F)nc1Nc1cccc(C(F)(F)F)c1`, the growth was -6.96% (active).
`Cc1ccc(NC(=S)NNC(=S)NNc2ccccc2)cc1C` was tested, and the growth was 114%.
`O=C1Nc2ccccc2[C@]12CC(c1ccccc1)=NN2` gave a growth of 84.5%.
`COC(=O)[C@]1(C)CCC[C@]2(C)[C@H]3C[C@H]4C(C(C)C)=C[C@]3(CC[C@H]21)[C@H]1[C@@H]4[C@@H](OCCC#N)CC[C@@H]1OCCC#N` gave a growth of 30.7%.
In the case of `N#CC1=C(N)Oc2c(sc3c(F)cccc23)C1c1ccc(F)cc1` (stereo not given), the growth is reported as 60.8%.
With `COC(=O)c1ccc2c(c1)C(=O)c1c-2n(CCCN)c(=O)c2cc([N+](=O)[O-])ccc12` the growth was -77.1% (active).
`Cc1ccc(-c2cc(-c3ccc(Cl)cc3)nc(NC(=O)c3cccnc3)n2)cc1` gave a growth of 100%.
Work on `O=C(c1ccc(-c2nc(CSc3nc4ccccc4s3)no2)cc1)N1CCSCC1` yielded a growth of 69.5%.
Work on `C=CCn1c(SCC(=O)Nc2ccc(C(=O)/C=C/c3cc4cc(OC)ccc4nc3Cl)cc2)nnc1-c1ccc(Br)cc1` yielded a growth of 84.8%.
`Clc1ccc(CNc2c3ccccc3nc3ccccc23)cc1` gave a growth of 33.1%.
`C/C(=C(/c1ccc(Cl)cc1)c1ccc(OCCN2CCCC2)cc1)c1ccc(Cl)cc1` was tested, and the growth was 95.1%.
`COC(=O)[C@H]1CCCN1C[C@@H](O)CN1C(=O)/C(=C\c2cc(OC)c(OC)c(OC)c2)c2ccccc21` showed a growth of 90.6%.
`Nc1c(C(=O)Nc2ccccc2Cl)sc2nc3c(cc12)C(O)CCC3` (stereo not given) was tested, and the growth was 53.9%.
For `O=C1C(Cl)=C(Oc2ccccc2)C(=O)c2ccccc21`, the growth was 106%.
For `CN(C)c1ccc(Nc2cc(-c3cccc(OC(F)(F)F)c3)nc3ccc(N4CCCC4)cc23)cc1`, the growth was -73.8% (active).
`CC(C)N1CN2C(=S)NC3C2N(C1)C(=S)N3C` (stereo not given) was tested, and the growth was 117%.
Compound `O=C(Cn1c(=O)sc2nc3ccccc3nc21)Nc1ncc(Cc2cccc(Cl)c2Cl)s1` has a growth of 102%.
Compound `CCOC(=O)c1c(NC(=O)c2ccc(C(C)C)cc2)sc2c(CN(C)C)c(O)ccc12` has a growth of 87.2%.
`CC(=O)N(N=Nc1ccccc1)c1cccc2ccccc12` was tested, and the growth was 94.5%.
`O=S(=O)(NCCNc1nccc(-c2c(-c3cccc(F)c3)nc3occn23)n1)c1ccc(Br)cc1` was tested, and the growth was 93.9%.
For `O=C(CI)NC1Oc2ccccc2-c2oc(=O)c(-c3ccccc3)cc21` (stereo not given), the growth was -40.3% (active).
Compound `CCOc1ccc(NC(=O)CSc2oc(-c3ccccc3)nc2S(=O)(=O)c2ccc(F)cc2)cc1` has a growth of 66.1%.
In the case of `CS(=O)(=O)C1=CN(CCO)C(=O)N2CCCN=C12`, the growth is reported as 115%.
In the case of `N#CC1C=CN(CC(N)=O)c2ccc3cccnc3c21` (stereo not given), the growth is reported as 98.6%.
